Some test systems named below: NCI-H23 lung; NCI-H226 lung; NCI-H322M lung; HOP-62 NSCLC; NCI-H460 lung; HOP-92 NSCLC; A549/ATCC NSCLC; 786-0 renal; COLO 205 colon; DU-145 prostate; K-562 leukemia; MALME-3M melanoma; MDA-MB-231 breast; RXF 393 renal; SF-268 CNS; SF-295 CNS; SF-539 CNS; UACC-257 melanoma; M14 melanoma; NCI-H522 lung.
What all share (assay): NCI-60 one-dose screen, 48 h (100 = growth as untreated, 0 = no growth, -100 = all killed)
Holding throughout (settings): 10 µM unless noted

About 83,000 compounds went through this panel and 20% of them were active in at least one assay; those are over-represented in the sample as a whole.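 Values shown are percent growth following 48 h exposure of cells in 96-well plates to a single concentration of compound; below 10 was considered active.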 Unmarked numbers belong to inactive results. Activity calls are given as the source filed them.

`O=C(Nc1cccnc1Nc1ccc(Cl)cc1)c1cn(Cc2cccc(Oc3ccccc3)c2)nn1`: the growth is 63% in the test with NCI-H23 lung; 55.9% with NCI-H226 lung; 68.7% with NCI-H322M lung; 61.1% in the test with HOP-62 NSCLC; 35.2% in the test on NCI-H460 lung; 53% in the test with HOP-92 NSCLC. The growth in the test on A549/ATCC NSCLC was 42.4%; with 786-0 renal it was 52.2%; with COLO 205 colon, 73.6%; in the test with DU-145 prostate, 59.7%; in the test on K-562 leukemia, 23.1%; in the test with MALME-3M melanoma it was 58%. In addition, the growth in the test with MDA-MB-231 breast was 53.3%; with RXF 393 renal it was 44.1%; with SF-268 CNS, 45.2%; in the test with SF-295 CNS, 29.2%; with SF-539 CNS, 33.6%; in the test on UACC-257 melanoma it was 62%. In the test on M14 melanoma, the growth was 21.8%.
`CCCCCCCCn1ccc2cc(NC(=O)CN=[N+]=[N-])ccc21`: the growth with NCI-H23 lung was 102%; with NCI-H226 lung, 95.4%; in the test on NCI-H322M lung, 102%; in the test with HOP-62 NSCLC it was 114%; with NCI-H460 lung, 107%; in the test with HOP-92 NSCLC it was 111%. Also, the growth in the test with NCI-H522 lung was 88.3%; in the test on A549/ATCC NSCLC it was 100%; with 786-0 renal, 94.1%; in the test on COLO 205 colon, 118%; with DU-145 prostate, 108%; in the test on K-562 leukemia, 93.5%. Further, the growth in the test with MALME-3M melanoma was 109%; in the test with MDA-MB-231 breast, 101%; with RXF 393 renal, 104%; in the test with SF-268 CNS, 97.9%; with SF-295 CNS, 100%; with SF-539 CNS it was 106%. In addition, the growth was 103% with UACC-257 melanoma and 109% with M14 melanoma.
With `COc1ccc2c(c1)CC[C@@H]1[C@@H]2CC[C@]2(C)c3c(cc(C#N)c4c3sc3ccccc34)C[C@@H]12`, the growth in the test with NCI-H23 lung is 99.4%; with NCI-H226 lung it was 99.2%; with NCI-H322M lung it was 108%; in the test with HOP-62 NSCLC, 99.5%; with NCI-H460 lung, 115%; in the test with HOP-92 NSCLC it was 62.4%. In addition, the growth with A549/ATCC NSCLC was 106%; in the test with 786-0 renal it was 111%; in the test with COLO 205 colon it was 110%; in the test on DU-145 prostate, 121%; in the test with K-562 leukemia, 88.5%; with MALME-3M melanoma, 108%. Further, the growth with MDA-MB-231 breast was 107%; in the test on RXF 393 renal it was 106%; in the test on SF-268 CNS it was 100%; in the test with SF-295 CNS it was 103%; in the test on SF-539 CNS, 105%; in the test with UACC-257 melanoma it was 99.9%. For the same compound, in the test with M14 melanoma, the growth is 161%.
Turning to `CS(=O)(=O)Nc1cc(-c2ccc3ncnc(Nc4ccc(F)c(Cl)c4)c3c2)ccc1Cl`, the growth with NCI-H23 lung is 48.9%; in the test with NCI-H226 lung it was 70.1%; with NCI-H322M lung, 24.7%; in the test with HOP-62 NSCLC, 64.7%; in the test on NCI-H460 lung it was 44.7%; in the test with HOP-92 NSCLC it was -6.71% (active). In addition, the growth in the test on A549/ATCC NSCLC is 31.6%; with 786-0 renal, 50.3%; in the test on COLO 205 colon, 58.7%; in the test with DU-145 prostate, 39.8%; with K-562 leukemia, 39.4%; with MALME-3M melanoma, 53.4%. The growth with MDA-MB-231 breast is 54.3%; with RXF 393 renal it was 22%; in the test on SF-268 CNS, 52.7%; with SF-295 CNS it was 15.6%; with SF-539 CNS it was 52.1%; in the test on UACC-257 melanoma, 59.6%. Further, in the test on M14 melanoma, the growth is 46.8%.
With `CCCCCc1ccc(S(=O)(=O)Nc2ccc3nc(N)oc3c2)cc1`, the growth with NCI-H23 lung was 40.2%; with NCI-H226 lung, 46.3%; with NCI-H322M lung, 96.9%; in the test on HOP-62 NSCLC it was 78.5%; with NCI-H460 lung, 60.8%; in the test on HOP-92 NSCLC, 19.5%. Moreover, the growth in the test on A549/ATCC NSCLC was 53.2%; in the test on 786-0 renal it was 72.4%; with COLO 205 colon it was 72.4%; in the test on DU-145 prostate, 74.2%; with K-562 leukemia it was 27.9%; with MALME-3M melanoma it was 89.8%. The growth is 64.3% in the test on MDA-MB-231 breast; 77.4% with RXF 393 renal; 51.1% with SF-268 CNS; 30.8% in the test on SF-295 CNS; 71.3% in the test on SF-539 CNS; 34.4% in the test with UACC-257 melanoma.
Consider `O=C(C[C@]1(O)C(=O)Nc2ccc(Br)cc21)c1ccco1`, for which the growth with NCI-H23 lung was 97%; with NCI-H226 lung, 92.9%; in the test with NCI-H322M lung it was 93.8%; in the test on HOP-62 NSCLC it was 106%; in the test with NCI-H460 lung, 105%; in the test with HOP-92 NSCLC it was 102%. For the same compound, the growth with NCI-H522 lung was 88.3%; in the test on A549/ATCC NSCLC, 104%; in the test with 786-0 renal, 108%; with COLO 205 colon, 106%; in the test with DU-145 prostate, 106%; in the test with K-562 leukemia, 93.8%. Besides, the growth with MALME-3M melanoma is 84.1%; in the test with MDA-MB-231 breast, 98.6%; in the test with RXF 393 renal, 108%; with SF-268 CNS, 88.5%; in the test with SF-295 CNS it was 103%; with SF-539 CNS it was 104%. The growth in the test on UACC-257 melanoma was 101%; in the test with M14 melanoma, 99.1%.
With `Cn1cc(-c2csc(-c3cn(CCCN4CCOCC4)c4ccc(F)cc34)n2)c2cccnc21`, the growth in the test on NCI-H23 lung is 63.7%; with NCI-H226 lung, 51.9%; with NCI-H322M lung it was 79%; with HOP-62 NSCLC it was 71.7%; in the test with NCI-H460 lung it was 41%; in the test with HOP-92 NSCLC, 40.8%. In addition, the growth in the test on A549/ATCC NSCLC was 66.1%; in the test with 786-0 renal, 57.4%; in the test with COLO 205 colon it was 51.3%; in the test with DU-145 prostate, 80.3%; in the test with K-562 leukemia it was 0.484% (active); with MALME-3M melanoma it was 87.4%. Besides, the growth in the test with MDA-MB-231 breast is 25.1%; with RXF 393 renal, 36.1%; with SF-268 CNS it was 66.6%; in the test on SF-295 CNS, 11.2%; with SF-539 CNS, 57.6%; with UACC-257 melanoma it was 78.5%. For the same compound, the growth in the test on M14 melanoma is 46.2%.
In the case of `Cc1sc2nc(NCCN)[nH]c(=O)c2c1C`, the growth in the test on NCI-H23 lung was 91%; in the test on NCI-H226 lung, 84.8%; with NCI-H322M lung, 83.7%; in the test on HOP-62 NSCLC, 99.8%; in the test on NCI-H460 lung it was 101%; in the test on HOP-92 NSCLC it was 87.7%. Besides, the growth was 102% with NCI-H522 lung; 101% in the test on A549/ATCC NSCLC; 84.2% with 786-0 renal; 77% in the test on COLO 205 colon; 96.7% in the test with DU-145 prostate; 103% with K-562 leukemia. In addition, the growth with MALME-3M melanoma was 82.1%; in the test with MDA-MB-231 breast it was 81.1%; in the test on RXF 393 renal it was 100%; with SF-268 CNS it was 91.4%; in the test on SF-295 CNS, 98%; with SF-539 CNS, 88.1%. For the same compound, the growth in the test on UACC-257 melanoma was 107%; with M14 melanoma, 85.1%.

These data come from PubChem BioAssay (NCI).
